The campaign covered roughly 5,500 compounds. About 2,000 (36%) were called active. About 18% were inconclusive and are not listed. No stated cut-off is given here; in the data, active means normalized growth mostly below about 0.91 (no sharp cut-off); inconclusive means no clear call, values can overlap the other calls; inactive means mostly above about 0.92. The list shows a part of the results.
Assay: chemical genetic growth profiling, strain panel (AID 1159580);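 further: tested at 20 µM; growth read once vehicle control cultures reached saturation at 30 °C; 1 = growth at the plate median or of vehicle wells; lower values mean less growth of the strain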
Conditions: S. cerevisiae deletion strains, growth OD

Measured: normalized growth

O=c1oc2ccccc2cc1O
inactive: locus YAL021C, strain ccr4, active compounds read low 0.986 | locus YAL026C, strain drs2, active compounds read low 0.975 | locus YAL030W, strain snc1, active compounds read low 0.993 | locus YBL061C, strain skt5, active compounds read low 0.993 | locus YBR009C, strain hhf1, active compounds read low 1 | locus YBR021W, strain FUR4, active compounds read low 1.03 | locus YBR023C, strain chs3, active compounds read low 0.993 | locus YBR171W, strain sec66, active compounds read low 0.977 | locus YBR229C, strain ROT2, active compounds read low 1.03 | locus YBR231C, strain swc5, active compounds read low 1.01 | locus YBR279W, strain paf1, active compounds read low 0.994 | locus YCL011C, strain gbp2, active compounds read low 1.01 | locus YCL016C, strain dcc1, active compounds read low 0.999 | locus YCL029C, strain bik1, active compounds read low 1.02 | locus YCL061C, strain MRC1, active compounds read low 0.991 | locus YCL069W, strain vba3, active compounds read low 0.968 | locus YCR088W, strain abp1, active compounds read low 0.986 | locus YDL005C, strain med2, active compounds read low 0.986 | locus YDL035C, strain GPR1, active compounds read low 1.06 | locus YDL040C, strain nat1, active compounds read low 0.994 | locus YDL074C, strain BRE1, active compounds read low 1.13 | locus YDL101C, strain DUN1, active compounds read low 1.01 | locus YDL134C, strain PPH21, active compounds read low 1.07 | locus YDL185W, strain tfp1, active compounds read low 0.998 | locus YDL192W, strain arf1, active compounds read low 1.03 | locus YDR001C, strain nth1, active compounds read low 0.984 | locus YDR069C, strain doa4, active compounds read low 0.991 | locus YDR101C, strain arx1, active compounds read low 0.991 | locus YDR137W, strain rgp1, active compounds read low 0.969 | locus YDR159W, strain sac3, active compounds read low 1.03 | locus YDR162C, strain NBP2, active compounds read low 1.04 | locus YDR195W, strain ref2 1.01 | locus YDR297W, strain sur2, active compounds read low 0.989 | locus YDR318W, strain mcm21, active compounds read low 0.995 | locus YDR334W, strain swr1, active compounds read low 0.96 | locus YDR335W, strain msn5, active compounds read low 1 | locus YDR388W, active compounds read low 0.992 | locus YDR392W, strain spt3, active compounds read low 0.983 | locus YDR502C, strain sam2, active compounds read low 0.986 | locus YEL003W, strain gim4, active compounds read low 0.993 | locus YEL037C, strain rad23, active compounds read low 0.979 | locus YEL061C, strain CIN8 (second series), active compounds read low 0.976 | locus YER015W, strain faa2, active compounds read low 1.01 | locus YER016W, strain bim1, active compounds read low 1 | locus YER110C, active compounds read low 0.974 | locus YER111C, strain swi4, active compounds read low 0.988 | locus YER155C, strain BEM2 (second series), active compounds read low 0.989 | locus YER155C, strain BEM2, active compounds read low 1.02 | locus YER167W, strain BCK2, active compounds read low 1.03 | locus YFR010W, strain ubp6, active compounds read low 0.963 | locus YGL078C, strain dbp3, active compounds read low 0.953 | locus YGL086W, strain mad1, active compounds read low 0.994 | locus YGL167C, strain pmr1, active compounds read low 0.99 | locus YGL173C, strain kem1, active compounds read low 0.996 | locus YGL227W, strain vid30, active compounds read low 0.995 | locus YGL240W, strain doc1, active compounds read low 0.984 | locus YGL248W, strain PDE1, active compounds read low 1.04 | locus YGL253W, strain hxk2, active compounds read low 0.994 | locus YGR135W, strain pre9, active compounds read low 0.969 | locus YGR252W, strain gcn5, active compounds read low 0.924 | locus YHR013C, strain ard1, active compounds read low 1.04 | locus YHR027C, strain rpn1, active compounds read low 0.986 | locus YHR079C, strain IRE1 (second series), active compounds read low 0.986 | locus YHR094C, strain hxt1, active compounds read low 0.989 | locus YHR129C, strain ARP1, active compounds read low 1.06 | locus YHR142W, strain chs7, active compounds read low 0.974 | locus YHR200W, strain rpn10, active compounds read low 0.983 | locus YIL066C, strain RNR3, active compounds read low 1.04 | locus YIL073C, strain SPO22, active compounds read low 1.08 | locus YIL125W, strain kgd1, active compounds read low 1 | locus YIR030C, strain dcg1, active compounds read low 1 | locus YJL092W, strain hpr5, active compounds read low 0.987 | locus YJL095W, strain BCK1 (second series), active compounds read low 0.982 | locus YJL095W, strain BCK1, active compounds read low 1.11 | locus YJL115W, strain asf1, active compounds read low 0.98 | locus YJL129C, strain trk1, active compounds read low 0.989 | locus YJL134W, strain LCB3, active compounds read low 1.02 | locus YJL154C, strain vps35, active compounds read low 0.987 | locus YJL164C, strain tpk1, active compounds read low 0.99 | locus YJL166W, strain qcr8, active compounds read low 0.992 | locus YJL168C, strain set2, active compounds read low 0.989 | locus YJL187C, strain SWE1 (second series), active compounds read low 1.03 | locus YJL187C, strain SWE1, active compounds read low 0.996 | locus YKL009W, strain mrt4, active compounds read low 0.937 | locus YKL068W, active compounds read low 0.978 | locus YKL085W, strain MDH1 (second series), active compounds read low 0.99 | locus YKL085W, strain MDH1, active compounds read low 0.99 | locus YKL160W, strain elf1, active compounds read low 1.01 | locus YKL190W, strain CNB1, active compounds read low 1.04 | locus YKR001C, strain vps1, active compounds read low 1.02 | locus YKR026C, strain gcn3, active compounds read low 0.988 | locus YKR091W, strain srl3, active compounds read low 0.994 | locus YLL001W, strain dnm1, active compounds read low 0.985 | locus YLL026W, active compounds read low 1 | locus YLL041C, strain sdh2, active compounds read low 1.01 | locus YLR027C, strain aat2, active compounds read low 1.01 | locus YLR039C, strain RIC1, active compounds read low 1.16 | locus YLR058C, strain SHM2, active compounds read low 1.04 | locus YLR102C, strain apc9, active compounds read low 1.01 | locus YLR221C, strain rsa3, active compounds read low 1 | locus YLR258W, strain gsy2, active compounds read low 0.987 | locus YLR262C, strain YPT6 (second series), active compounds read low 0.898 | locus YLR262C, strain YPT6, active compounds read low 1.07 | locus YLR268W, strain sec22, active compounds read low 0.997 | locus YLR320W, strain mms22, active compounds read low 1 | locus YLR342W, strain FKS1 (second series), active compounds read low 1.04 | locus YLR342W, strain FKS1, active compounds read low 0.985 | locus YLR357W, strain rsc2, active compounds read low 1 | locus YLR370C, strain arc18, active compounds read low 0.983 | locus YLR371W, strain rom2, active compounds read low 1.02 | locus YLR384C, strain iki3, active compounds read low 1 | locus YLR418C, strain cdc73, active compounds read low 1.11 | locus YML016C, strain PPZ1, active compounds read low 1.03 | locus YML032C, strain rad52, active compounds read low 0.995 | locus YML120C, strain ndi1, active compounds read low 0.981 | locus YML124C, strain tub3, active compounds read low 1.01 | locus YMR058W, strain fet3, active compounds read low 0.984 | locus YMR078C, strain ctf18, active compounds read low 0.985 | locus YMR125W, strain sto1, active compounds read low 0.972 | locus YMR129W, active compounds read low 1 | locus YMR205C, strain PFK2, active compounds read low 1.01 | locus YMR223W, strain ubp8, active compounds read low 1 | locus YMR231W, strain pep5, active compounds read low 0.977 | locus YMR307W, strain GAS1, active compounds read low 1.3 | locus YNL067W, strain RPL9B, active compounds read low 1.03 | locus YNL071W, strain lat1, active compounds read low 0.978 | locus YNL128W, strain TEP1, active compounds read low 1.03 | locus YNL209W, strain ssb2, active compounds read low 0.998 | locus YNL233W, strain BNI4, active compounds read low 1.08 | locus YNL248C, strain rpa49, active compounds read low 0.958 | locus YNL250W, strain rad50, active compounds read low 1.01 | locus YNL271C, strain bni1, active compounds read low 0.987 | locus YNL298W, strain CLA4, active compounds read low 0.993 | locus YNL307C, strain MCK1, active compounds read low 1 | locus YNL322C, strain KRE1 (second series), active compounds read low 0.989 | locus YNR049C, strain mso1, active compounds read low 0.998 | locus YNR052C, strain pop2, active compounds read low 0.948 | locus YOL012C, strain htz1 1.2 | locus YOL147C, strain pex11, active compounds read low 1 | locus YOR001W, strain rrp6, active compounds read low 0.985 | locus YOR061W, strain CKA2, active compounds read low 1.02 | locus YOR069W, strain VPS5, active compounds read low 1.02 | locus YOR070C, strain gyp1, active compounds read low 0.997 | locus YOR080W, strain dia2, active compounds read low 0.984 | locus YOR083W, strain WHI5, active compounds read low 0.986 | locus YOR106W, strain vam3, active compounds read low 0.946 | locus YOR136W, strain idh2, active compounds read low 0.985 | locus YOR144C, strain elg1, active compounds read low 0.996 | locus YOR184W, strain ser1, active compounds read low 0.98 | locus YOR265W, strain rbl2, active compounds read low 0.992 | locus YOR270C, strain vph1, active compounds read low 0.87 | locus YOR290C, strain snf2, active compounds read low 0.984 | locus YOR316C, strain cot1, active compounds read low 0.991 | locus YPL051W, strain arl3, active compounds read low 0.997 | locus YPL055C, strain LGE1, active compounds read low 1.13 | locus YPL078C, strain atp4, active compounds read low 0.966 | locus YPL106C, strain sse1, active compounds read low 0.988 | locus YPL240C, strain hsp82, active compounds read low 0.997 | locus YPL241C, strain CIN2, active compounds read low 1.04 | locus YPR119W, strain clb2, active compounds read low 1.01 | locus YPR141C, strain kar3, active compounds read low 1 | locus YPR163C, strain tif3, active compounds read low 1 | locus YPR167C, strain met16, active compounds read low 0.993 | strain wtn01, active compounds read low 0.984

From PubChem BioAssay AID1159580 (chemical genetic matrix, 2015)
